In PubChem BioAssay (NCI):
The panel holds about 79,000 compounds, 15% with a hit somewhere; the sample as a whole holds those more often. Values without a mark were called inactive. Active and inactive are the calls of the source. Cut-off read from the data, not from the text of the source: active = growth inhibition above about 70%; inactive = the rest.

Assay: NCI Yeast Anticancer Drug Screen. Data for the wt1 strain (AID 149);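 note: 0% = growth of vehicle-treated wt1 cultures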
Conditions: S. cerevisiae wt1 strain (SPY 50644) growth inhibition; at 100.0 µM; stronger effect = higher value
Procedure, shortened: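 Measured: growth of wt1 yeast under compound versus vehicle treatment, reported as inhibition.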

In order of rising growth inhibition:
1. CCCC(=O)Oc1ccc(/C=N/NC(N)=S)nc1  -24%
2. COc1cc(C2SCC(=O)N2c2ccc(-c3ccc(-n4c(-c5ccccc5)nc5ccccc5c4=O)cc3)cc2)ccc1O (centres undefined)  -8%
3. COc1cc(CSc2ccc(O)cc2)cc(O)c1O  -1%
4. Cc1nc2ccccc2nc1NNc1ccccc1  20%
5. Brc1ccccc1-c1ncc(-c2ccccc2)o1  44%
6. O=C(NNc1ccccc1)c1ccc(Cl)c(Cl)c1  46%

For C[C@]12CC[C@H](O)CC1=CC[C@@H]1C2CC[C@]2(C)C(=O)NC(=O)CC12 (some centres undefined), the growth inhibition was 84% (active).
For CCc1c(Cl)c(C)cc(O)c1Cl, the growth inhibition was 72% (active).

Assay: NCI Yeast Anticancer Drug Screen. Data for the rad50EPP+ strain (AID 151);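 note: 0% = growth of vehicle-treated control cultures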
Conditions: S. cerevisiae rad50 mutant strain, at 1.2 µM, stronger effect = higher value
Procedure, shortened: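 Strain rad50EPP+; compound exposure; % growth inhibition vs vehicle.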

In order of falling growth inhibition:
1. CC(C)OC(=O)c1ccc(CCc2cc(O)c(Br)cc2O)cc1  66%
2. CNCCCNc1c2ccccc2nc2cccc([N+](=O)[O-])c12  43%
3. O=C1C=C(Cl)C(=O)C(c2ccc(Cl)cc2)=C1  40%
4. CC(=O)Nc1ccc2c(c1)Cc1cc(N=C3C=CC(=O)O3)ccc1-2  37%
5. COc1c(O)c(C=O)c(Br)c(C=O)c1O  24%
6. C(=Nc1ccc(-c2cc(-c3ccccc3)nc3ccc4ccccc4c23)cc1)c1ccccc1  16%
7. CCc1nc2ccc(NCCN(C)C)c3c(=O)c4ccccc4n1c23  14%
8. CSc1nc(C)c(CCOC(C)=O)c(N=P(c2ccccc2)(c2ccccc2)c2ccccc2)n1  12%
9. CS(=O)(=O)SCc1ccc([N+](=O)[O-])cc1  8%
10. CCCCCCCCCCCC(O)S(=O)(=O)O (centres undefined)  7%
11. COc1cc(C2SCC(=O)N2c2ccc(-c3ccc(-n4c(-c5ccccc5)nc5ccccc5c4=O)cc3)cc2)ccc1O (centres undefined)  3%
12. O=C(/C=C(/c1ccccc1)N1CCCCC1)c1ccccc1  3%
13. O=P(NC1CCCCC1)(OCc1ccccc1)OCc1ccccc1  2%
14. CCOC(=O)C1N=[N+](c2ccccc2)C(=O)/C1=C\n1c(=S)[nH]c2ccc([N+](=O)[O-])cc21 (centres undefined)  0%
15. CCOc1ccc(NC(=O)C2=C(C)NC(C)=C(C(=O)Nc3ccc(OCC)cc3)C2c2cccc([N+](=O)[O-])c2)cc1  -1%
16. CN(C)CCOC1(Cc2ccc(F)cc2)CCC(C(C)(C)C)CC1 (centres undefined)  -1%
17. O=C(NNc1ccccc1)c1ccc(Cl)c(Cl)c1  -1%
18. COc1cc(CSc2ccc(O)cc2)cc(O)c1O  -3%
19. CCCC/C=C/C(C)(C(=O)OCC)C(=O)OCC  -3%
20. CCCC(=O)Oc1ccc(/C=N/NC(N)=S)nc1  -3%
21. Cc1ccc(CC2(OCCN(C)C)CCC(C(C)(C)C)CC2)cc1 (centres undefined)  -4%
22. Cc1nc2ccccc2nc1NNc1ccccc1  -9%
23. Nc1cc(N)c(N=Nc2cccc3c(S(=O)(=O)O)cccc23)cc1N=Nc1cc([N+](=O)[O-])ccc1O  -11%
24. CCc1cc(O)c(Cl)c(C)c1Cl  -12%
25. Brc1ccccc1-c1ncc(-c2ccccc2)o1  -14%
26. COc1nc2c(c(=O)n1C)N=C(c1ccccc1)[C@H](C(CC(=O)c1ccccc1)c1ccccc1)C(c1ccccc1)N2 (some centres undefined)  -16%
27. Nc1ncnc2c1ncn2C1OC(CO)CC1O (centres undefined)  -16%
28. Nc1ccc(F)cc1S  -19%
29. COc1oc(C(=O)NC2CCCCC2)c(-c2ccc(Cl)cc2)c1S(=O)(=O)c1ccccc1  -22%
30. Cc1sc2ccc3ccccc3c2[n+]1C  -23%
31. Cc1ccc(Cl)cc1NC(=O)OCCN(C)C(=O)Nc1cc(Cl)ccc1C  -26%
32. CCc1c(Cl)c(C)cc(O)c1Cl  -27%
33. C[Si](C)(C)/C=C/CCNC(C#N)c1ccccc1 (centres undefined)  -28%
34. COC1=C(OC)C(=O)C(Sc2ccc3ccccc3c2)=CC1=O  -29%
35. C[C@]12CC[C@H](O)CC1=CC[C@@H]1C2CC[C@]2(C)C(=O)NC(=O)CC12 (some centres undefined)  -33%
36. Cc1cc(-c2cc(C)c(O)c(C(C)(C)C)c2)cc(C(C)(C)C)c1O  -35%
